About 5,100 (32%) of roughly 16,000 compounds were called active. Not shown: some 25% with an inconclusive outcome. The call rests on the fitted dose curve; in most records, active means well fitted curve in the direction sought with a large enough effect; inconclusive means small, poorly fitted or top-dose-only effect, or effect the other way; inactive means no such curve, though single readings can be large or run the other way. This is one part of the list.
The compounds below were run against Cytochrome P450 3A4 (Homo sapiens) (UniProt P08684) (assay: Cytochrome panel assay with activity outcomes). Details: recombinant CYP, pro-luciferin dealkylation, luminescence, p450-cyp3a4; series mostly up to 57.1 µM; activity, negative = inhibition: at the top concentration.
Cytochrome P450 3A4 (Homo sapiens), sequence (P08684 whole entry, looked up): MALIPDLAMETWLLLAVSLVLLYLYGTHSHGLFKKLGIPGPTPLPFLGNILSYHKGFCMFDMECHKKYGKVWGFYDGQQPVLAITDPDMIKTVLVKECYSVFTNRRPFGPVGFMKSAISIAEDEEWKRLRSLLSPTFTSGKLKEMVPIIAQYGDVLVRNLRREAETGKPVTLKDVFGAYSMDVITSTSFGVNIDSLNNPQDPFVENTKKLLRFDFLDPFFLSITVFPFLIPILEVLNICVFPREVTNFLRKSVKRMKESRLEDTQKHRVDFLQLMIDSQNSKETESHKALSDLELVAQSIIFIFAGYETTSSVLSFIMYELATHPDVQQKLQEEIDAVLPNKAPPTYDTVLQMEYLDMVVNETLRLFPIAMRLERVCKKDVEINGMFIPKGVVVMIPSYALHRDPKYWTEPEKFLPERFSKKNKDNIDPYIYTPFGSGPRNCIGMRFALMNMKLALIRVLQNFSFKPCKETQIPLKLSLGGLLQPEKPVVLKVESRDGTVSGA
On the % scale 0 is the no-effect control and ±100 the full control effect.

| Compound | AC50 | activity, negative = inhibition |
| --- | --- | --- |
| COC(=O)C(NC(=O)c1ccc(F)cc1)(Nc1ncc(S(=O)(=O)c2ccc([N+](=O)[O-])cc2)s1)C(F)(F)F (centres undefined) | 5.01 µM (active) | – |
| Cc1ccc(S(=O)(=O)NC(=O)c2cccn2C)cc1 | – | 20.6% (inactive) |
| O=C(O)NCc1ccccc1 (tested in a mixture with another compound) | – | -3.33% [at 11.4 µM] (inactive) |
| Cc1ccc(C2C3=C(CCCC3=O)Nc3nc(SCC(=O)NCc4ccco4)[nH]c(=O)c32)cc1 (centres undefined) | 7.94 µM (active) | – |
| Cc1ccccc1S(=O)(=O)Oc1ccccc1C(=O)Oc1ccccc1 | – | -12.1% [at 2.29 µM] (inactive) |
| CCn1c(COc2ccccc2)nnc1SCC(=O)Nc1cc(OC)ccc1OC | 10 µM (active) | – |
| Cc1ccc(C)c(-n2c(CNC(=O)c3ccco3)nnc2SCC(=O)N2CCc3ccccc32)c1 | 7.08 µM (active) | – |
| c1cncc(-c2cc(-n3ccnc3)ncn2)c1 | 1.58 µM (active) | – |
| COc1ccc(C(=O)[C@H](Br)[C@H](Br)C(=O)O)cc1 | – | 3.56% [at 11.4 µM] (inactive) |
| Cn1c(=O)c2c(nc(Cc3ccccc3)n2CC(=O)O)n(C)c1=O | – | -2.47% [at 11.4 µM] (inactive) |
| N#Cc1c2n(c3c(=S)nc[nH]c13)CCCCC2 | – | 9.26% [at 2.29 µM] (inactive) |
| CCN(c1nc(N)c(C(=O)N=C(N)N)nc1Cl)C(C)C | – | -18.6% (inactive) |
| O=c1[nH]c(=S)[nH]nc1Cc1ccccc1 | – | 25.9% (inactive) |
| Cc1cc2c(=O)[nH]c(N)nc2nc1C | – | -3.61% [at 11.4 µM] (inactive) |
| CCCCCCCCCCCCCCCC(=O)NC(C)C | – | -13.2% (inactive) |
| Cc1noc(C)c1-c1ccc2ncnc(NCCN3CCOCC3)c2c1 | 12.6 µM (active) | – |
| NS(=O)(=O)c1ccc(N=Nc2ccc[nH]c2=O)cc1 | – | -13.7% [at 11.4 µM] (inactive) |
| Cc1ccc(C(=O)NCc2ccc(N3CCN(C(=O)OC(C)(C)C)CC3)cc2)cc1 | – | -19.6% (inactive) |
| O=C(O)CC[P+](c1ccccc1)(c1ccccc1)c1ccccc1 | – | 9.68% [at 11.4 µM] (inactive) |
| Cc1nc2cnc(N3CCN(C)CC3)nc2n(-c2ccccc2)c1=O | – | -12.7% (inactive) |
| COc1ccc(Oc2ncc3nc(-c4cccc(C#N)c4)c(=O)n(Cc4cccc(OC)c4)c3n2)cc1 | 2 µM (active) | – |
| CCOc1ccc(-n2ccnc2SCC(=O)Nc2nnc(C)s2)cc1 | 14.1 µM (active) | – |
| c1cncc(CNc2ncn[nH]2)c1 | – | -14.4% [at 11.4 µM] (inactive) |
| O=C(O)C1CC2(C1)CC(C(=O)O)C2 (centres undefined) | – | 5.16% [at 11.4 µM] (inactive) |
| CC(/C=C/c1ccccc1)=N/NC(=O)CNC(=O)c1ccc2c(c1)OCO2 | 6.31 µM (active) | – |

| Compound | AC50 | activity, negative = inhibition |
| --- | --- | --- |
| Cc1cnc(CNc2cc(-c3ccccc3CN(C)C)ncn2)cn1 | – | -15.1% (inactive) |
| O=C(NC(NCc1ccccc1)C(Cl)(Cl)Cl)c1cccnc1 (centres undefined) | 12.6 µM (active) | – |
| CC12CCC(C(=O)Nc3cccc4ccccc34)(C1Br)C2(C)C (centres undefined) | 11.2 µM (active) | – |
| COc1ccc(OC)c2[nH]c(=O)c(CCNS(=O)(=O)c3ccc(C)cc3)cc12 | 7.94 µM (active) | – |
| CC(=O)c1cc(C#N)c(Oc2cccc(C(F)(F)F)c2)nc1C | – | -25% (inactive) |
| Cn1cccc1C(=O)N1CCC2(CC1)CCN(c1cccc(-c3ccccc3)c1)CC2 | – | 32.4% (inactive) |
| CCOC(=O)c1cnc(-c2ccccc2)nc1Oc1ccc(Cl)cc1 | – | 0.243% (inactive) |
| O=C(Nc1ccc(Oc2ccccc2)cc1)C1CCN(c2c3c(nc4ncnn24)CCC3)CC1 | – | -19% (inactive) |
| COc1ccccc1CN1CC2(CCN(S(=O)(=O)c3ccccc3)CC2)C1 | 20 µM (active) | – |
| CCCNC(=O)OC[C@H]1O[C@@H](CCO/N=C\[C@@H](NS(=O)(=O)c2ccc(C)cc2)[C@H](C)/C=C\CC(=O)OC)C=C[C@@H]1Oc1ccc(OC)cc1 | 3.16 µM (active) | – |
| Nc1ccc(N(c2ccccc2)c2ccc(N)cc2)cc1 | 1.78 µM (active) | – |
| O=C(Nc1ccc(Cl)c(C(F)(F)F)c1)C1CCCN(S(=O)(=O)c2cnc[nH]2)C1 (centres undefined) | 0.126 µM (active) | – |
| O=c1c2cnn(-c3ccccc3)c2nnn1/N=C/c1cccnc1 | – | -26.8% (inactive) |
| COc1cc(C)cc(OC)c1/C=C\C(=O)O | – | -4.32% [at 11.4 µM] (inactive) |
| CCCC1CCC(c2ccc(C(N)=O)cc2)CC1 (centres undefined) | – | -23.3% (inactive) |
| COc1cccc(Sc2cc(N3CCOCC3)nc(-c3ccccc3)n2)c1 | 0.794 µM (active) | – |
| CC(=O)c1cnc2cc(C)nn2c1C | – | 27% (inactive) |
| CNC(=O)c1nnn(Cc2ccccc2)c1NC(=O)C(F)(F)F | – | 11.1% (inactive) |
| c1cncc(-c2ccc3ncnc(N4CCNCC4)c3c2)c1 | 12.6 µM (active) | – |
| O=C(N/N=C\c1ccc(-c2ccccc2[N+](=O)[O-])o1)C1COc2cc3ccccc3cc2O1 (centres undefined) | 17.8 µM (active) | – |
| Cc1ccc2cc(C)c3nnc(SCC(=O)NCc4ccco4)n3c2c1 | 22.4 µM (active) | – |
| O=C(N/C(=C/c1ccc(Br)cc1)c1nc2ccccc2[nH]1)c1ccco1 | 1.58 µM (active) | – |
| CCOC(=O)COc1cc(OCC(=O)OCC)c2c(=O)cc(-c3ccccc3)oc2c1 | 20 µM (active) | – |
| CCCS(=O)(=O)N1CCCC(C(=O)NCCCOC(C)C)C1 (centres undefined) | – | -4.73% (inactive) |

— PubChem BioAssay AID1851 (National Center for Advancing Translational Sciences (NCATS), 2009)
